Screening results: PubChem, National Center for Advancing Translational Sciences (NCATS)
Sampled rows, rich in hits. Any-hit rate of the full collection: about 7.3%.
Tau fibril FP – tau fibrillization inhibition (FP) | P10636 | K18 P301L tau heparin fibrillization, Alexa594 FP, 6 h | Potency, µM (top dose mostly 57.7 µM), for the others: at the highest dose activity, negative = inhibition, hits mostly inhibitors | 280,000 compounds, 0.39% hits | AID 1468; further: nearly all actives have a fitted effect of over 55% in size
Target sequence (P10636 561-689 P618L limits assumed): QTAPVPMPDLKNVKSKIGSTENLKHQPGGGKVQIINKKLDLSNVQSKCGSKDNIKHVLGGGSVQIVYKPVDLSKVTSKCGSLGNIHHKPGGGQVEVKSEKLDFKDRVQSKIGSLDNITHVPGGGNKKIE
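Compound effects on tau fibrillization are measured by Alexa 594 fluorescence polarization (ex 555, em 632 nm). K18 P301L tau is used at 15 uM with 0.24 uM labeled tracer, and 20 uM heparin induces aggregation over 6 hr at 37 C.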
Tau fluor cs – counter-screen for tau fibril formation inhibitors; tau K18 P301L Alexa594 fluorescence, heparin fibrillization; Potency, µM (doses to about 57.7 µM), for inactives: top-dose activity change, negative = decrease; 280,000 compounds, 0.93% hits; AID 1463; further: nearly all actives have a fitted effect of over 55% in size
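Human tau K18 P301L (15 uM unlabeled, 0.24 uM Alexa 594-labeled) in 100 mM sodium acetate pH 7 with 20 uM heparin, 6 hr at 37 C. ThT 30 uM added, 1 hr ambient; Alexa 594 FP and total fluorescence read at 555/632 nm.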
VP16 counter – Gal4-VP16 reporter inhibition counter-screen | Drosophila S2 Gal4-VP16 UAS-luciferase, luminescence, 20 h | Potency, µM (series often up to 53.6 µM), inactives show at the top dose activity, negative = inhibition, usual class: inhibitors | 310,000 compounds, 3.5% hits;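 further: Gal4-VP16 expression switched on by copper sulfate through the metallothionein promoter; nearly all actives have a fitted effect of over 50% in size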
RORgamma inh – ROR gamma (mouse) transcription inhibition; 310,000 compounds, 5.4% hits; Potency, µM (titrated, usually from 53.6 µM), for the others: at the top dose activity change, negative = inhibition, actives largely listed as inhibitors; Drosophila S2 Gal4-RORgamma UAS-luciferase reporter, 20 h; further: nearly all actives have a fitted effect of over 60% in size
Target sequence (P51450 whole entry, looked up, the tested form may be a part): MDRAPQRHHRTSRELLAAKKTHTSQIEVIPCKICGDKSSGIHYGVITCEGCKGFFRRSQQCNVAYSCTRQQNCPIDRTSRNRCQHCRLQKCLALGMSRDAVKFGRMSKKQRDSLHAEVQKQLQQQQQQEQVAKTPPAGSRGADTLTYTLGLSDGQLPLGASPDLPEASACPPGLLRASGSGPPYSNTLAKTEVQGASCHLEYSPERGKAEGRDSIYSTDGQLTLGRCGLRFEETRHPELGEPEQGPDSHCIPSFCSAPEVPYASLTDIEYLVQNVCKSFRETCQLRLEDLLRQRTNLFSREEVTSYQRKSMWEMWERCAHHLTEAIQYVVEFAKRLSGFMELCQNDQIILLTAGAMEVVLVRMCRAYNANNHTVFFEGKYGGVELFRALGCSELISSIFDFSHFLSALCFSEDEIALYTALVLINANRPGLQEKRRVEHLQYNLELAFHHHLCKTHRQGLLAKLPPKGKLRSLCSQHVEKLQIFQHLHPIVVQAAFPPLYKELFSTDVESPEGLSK
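Read-out: Photinus luciferase luminescence; inhibitors lower reporter signal. Insect Schneider cells with Gal4-ROR gamma fusion under metallothionein promoter, UAS reporter; 700 uM final copper sulfate induction, 20 hr, ambient temperature.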
Tau fibril ThT – blocks human tau fibril formation measured by thioflavin T | Potency, µM (titrated, usually from 57.4 µM), for inactives: at the top dose activity, negative = inhibition, usual class: inhibitors | 270,000 compounds, 2.1% hits | recombinant tau K18 P301L (four-repeat tau fragment), heparin-induced fibrillization, ThT fluorescence | AID 1460 | P10636; further: nearly all actives have a fitted effect of over 55% in size
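Tau K18 P301L fragment (15 uM unlabeled plus 0.24 uM Alexa 594-labeled) in 100 mM sodium acetate pH 7 with compound, fibrillization induced by 20 uM heparin for 6 hr at 37 C. Thioflavin T (30 uM) added, fluorescence read after 1 hr (ex 450, em 510 nm).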
* marks the source's active call; other numbers are inactive results; ? = inconclusive; · = not tested or not shown; [ ] = dose if it differs, or a comment. The call rests on the fitted dose curve; in most records, active means well fitted curve in the direction sought with a large enough effect; inconclusive means small, poorly fitted or top-dose-only effect, or another doubt; inactive means no such curve, though single readings can be large; an effect the other way counts as inactive or inconclusive. On the % scale 0 is the no-effect control and ±100 the full control effect; potency means the concentration at half of the fitted maximal effect.

SMILES | Tau fibril FP | Tau fluor cs | VP16 counter | RORgamma inh | Tau fibril ThT
Cc1noc(NS(=O)(=O)c2ccc(NC(=O)COc3ccccc3Br)cc2)c1C | 9.0% | -0.4% | · | · | -8.1%
CCCCn1c(NCc2ccc(N(C)C)cc2)nc2ccccc21 | 1.6% | ? | 12.6µM* | 17.8% | ?
CN(C)c1ccc(CN(Cc2ccco2)C(=O)c2ccc(F)cc2)cc1 | 4.9% | -29.5% | · | · | ?
C/C(=N\NC(=O)c1ccncc1)c1cc2ccccc2oc1=O | 0.1% | -10.2% | 12.6µM* | 7.94µM* | ?
O=C(Nc1ccc([N+](=O)[O-])cc1)Nc1ccc([N+](=O)[O-])cc1 | · | · | -13.7% | 17.5%[10 µM] | ·
O=C(/C=C/c1c[nH]c2ccccc12)c1cccc2ccccc12 | ? | 6.31µM*[quencher] | ? | 5.01µM* | ?
COc1ccc(/C=C2/SC(=S)N(CCC(=O)N3CCN(C)CC3)C2=O)cc1 | · | · | 18.8% | 10µM* | ·
COc1ccc(C(=O)/C=C/Nc2ccc(S(=O)(=O)Nc3ncccn3)cc2)cc1 | -0.6% | -1.0% | -2.6% | 27.8% | -4.4%
COc1ccccc1Cn1c(=S)[nH]c2ccccc2c1=O | · | · | 14.1µM* | 10µM* | ·
O=C(CSc1nc(-c2ccccc2)[nH]c1-c1ccccc1)Nc1ccc2c(c1)OCO2 | 2.2% | 7.08µM*[quencher] | · | · | ?
O=C(O)CCC(=O)c1ccc2ccc3cccc4ccc1c2c34 | -2.0% | -7.4% | 10µM* | 11.2µM* | -17.8%
C=CCOc1c(CNc2ccc(S(N)(=O)=O)cc2)cccc1OC | 6.3% | -1.2% | -4.2% | 28.1% | -3.9%
Cc1csc(NC(=O)CSc2nc3ccccc3s2)n1 | -0.8% | -5.9% | -13.5% | -29.2% | -7.4%
O=c1oc(-c2ccccc2)cc(Cl)c1Cl | · | · | 10µM* | 11.2µM* | ·
COc1ccc(C(=O)c2c(C(F)(F)F)oc3c2C(=O)c2ccccc2C3=O)cc1 | ? | ? | -4.7% | 16.6% | ?
N#Cc1c(-c2ccccc2)cc(-c2ccccc2)nc1SCC(O)CS(=O)(=O)Cc1ccc(Cl)cc1 (centres undefined) | 14.1µM* | ? | · | · | 14.1µM*
COc1ccc(C(C)=O)cc1CSc1nnc(-c2ccc(Cl)cc2)n1-c1ccccc1 | 6.6% | -3.5% | 15.8µM* | ? | -11.2%
COc1ccc(Nc2nc(-c3ccc(OC)cc3)c(CCC(=O)O)s2)cc1 | -1.2% | -18.4% | -7.3% | ? | ?
CCOc1ccc(-c2cc(C(=O)NCc3ccc(OCC)c(OC)c3)[nH]n2)cc1 | -1.3% | 2.0% | · | · | 5.1%
COc1ccc(NS(=O)(=O)c2ccc(O)c(NC(=O)c3ccc(S(=O)(=O)N4CCCCCC4)cc3)c2)cc1 | -2.8% | -0.8% | -6.9% | 4.5% | 4.4%
Cc1ccc(Nc2nc(-c3c(C)nc4ncccn34)cs2)cc1 | -5.2% | ? | -5.8% | ? | 14.1µM*
Cc1ccc(C2CC2c2n[nH]c(=S)n2-c2ccc(C)cc2)cc1 (centres undefined) | 5.8% | -15.6% | 5.62µM* | 3.16µM* | -19.7%
CC(C)Oc1ccc(/C=C(/NC(=O)c2ccccc2)C(=O)NCCC(=O)O)cc1 | -3.6%[2.34 µM] | -8.9% | -16.7% | 11.2µM* | 1.7%
C(=N\Nc1ccccn1)/c1c[nH]c2ccccc12 | 9.1% | 14.1µM*[quencher] | ? | ? | 7.08µM*
CNC(=S)N1CCc2cc(OC)c(OC)cc2C1 | -0.6% | -6.2% | 5.3% | -6.0% | -6.2%
SMILES | Tau fibril FP | Tau fluor cs | VP16 counter | RORgamma inh | Tau fibril ThT
CC(C)=CCN1CCN(CCC2=C(C)CCCC2(C)C)CC1CCO (centres undefined) | -5.4% | -2.3% | -0.1% | -13.3% | -4.6%
CN(C)S(=O)(=O)c1cccc(NC(=O)CCCSc2ccccc2)c1 | · | · | 4.2% | 154.6% | ·
O=C(COc1ccc2c3c(c(=O)oc2c1)CCC3)Nc1ccc(CN2CCOCC2)cc1 | · | · | -9.9% | 1.0% | ·
CCOc1ccc(N=C2NC(=O)S/C2=C\c2ccc(Cl)cc2)cc1 | -9.1% | -21.1% | -4.0% | -10.0% | ?
O=C1Nc2ccccc2/C1=N/N=C/c1ccc(-c2ccc([N+](=O)[O-])cc2)o1 | 2.6% | -28.0% | -2.8% | -3.8% | 2.82µM*
O=C(NCc1n[nH]c(=S)n1-c1cccc(Cl)c1)c1cccs1 | -7.8% | -12.2% | 0.3% | -2.4% | -8.6%
Cc1ccc(C)c(N=Nc2nc3ccccc3n2C)c1 | -1.2% | ? | 8.91µM* | 3.16µM* | 5.62µM*
COc1ccc(C(NC(C)=O)c2ccc3cccnc3c2O)c(OC)c1 (centres undefined) | 9.8% | 1.7% | 4.47µM* | ? | -7.0%
Cc1ccc(-c2c(C(=O)N3CCN(c4cc(Cl)ccc4C)CC3)oc(=O)c3ccccc23)cc1 | -13.3% | -4.4% | · | · | -4.4%
CCn1c(C)nnc1SCC(=O)Nc1ccccc1OC | · | · | -4.5% | -6.6% | ·
CC(C)c1ccc(NC(=O)CCCc2nc(-c3ccc(Cl)cc3)no2)cc1 | -9.6% | -10.8% | · | · | -1.7%
C/C(CC(=O)Nc1cc(C)ccn1)=N\NC(=O)c1cccc(C)c1O | · | · | 5.01µM* | 11.2µM* | ·
CC1=C(C(=O)c2ccccc2)C(c2ccc(N3CCOCC3)cc2)NC(=O)N1 (centres undefined) | 1.4% | -6.5% | -1.7% | 24.2% | 25.1µM*
O=C(CC1N=C2c3ccccc3N=C(SCc3cccc(F)c3)N2C1=O)NCc1ccc2c(c1)OCO2 (centres undefined) | 0.2% | -13.3% | · | · | ?
Cc1cccc(NC(=O)N2CC=C(c3c[nH]c4ccccc34)CC2)c1C | 3.2% | 25.1µM*[quencher] | · | · | ?
O=C(c1cnccn1)N1CCC2(CC1)CCN(c1cccc(-c3ccccc3)c1)CC2 | · | · | -19.4% | ? | ·
Oc1ccccc1-c1nnc(-c2ccc(C(F)(F)F)cc2)o1 | -1.2% | -8.4% | 6.31µM* | 3.55µM* | -9.9%
NC(=O)Nc1nc2ccccc2[nH]1 | · | · | 2.4% | 2.2% | ·
Fc1ccc(-c2csc3ncnc(Cl)c23)cc1 | 10.2% | -6.8% | ? | ? | -1.7%
CN(Cc1ccccc1)C(=O)Nc1ccc2c(c1)N(C)C(=O)c1ccccc1S2 | 7.0% | -14.2% | · | · | -15.8%
CC1(C)CC=C(O[Si](C)(c2ccccc2)c2ccccc2)CC1 | -2.9% | -5.1% | -5.8% | -17.8% | -3.3%
CC1CCCCN1C(=O)Cn1c(=O)oc2cc(S(=O)(=O)N3CCCC3)ccc21 (centres undefined) | · | · | -2.6% | 2.51µM* | ·
O=[N+]([O-])c1ccc(/C=N/Nc2ncc(-c3ccccc3)cn2)cc1 | 1.2% | -8.5% | -0.8% | -11.6% | ?
S=c1c2c(nc3nc[nH]n13)CCC2 | -5.4% | 1.2% | 0.891µM* | ? | -6.2%
CCCCc1ccc(NC(=S)NCc2cccs2)cc1 | ? | ? | ? | 2.24µM* | -17.4%
CCN(CC)CC(C)CNC(=O)CC(C(=O)N1CCc2ccccc21)n1ccnc1 (centres undefined) | -0.1% | 0.7% | -6.8% | 11.2µM* | -7.5%
